Experiment [1] relates to Plasmodium falciparum Sir2 (PF13_0152, Sir2A). Briefly: pfSir2 binders on small-molecule microarrays, primary screen, biochemical, small-molecule microarray, 635 nm fluorescence (AID 1098).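 Further: score merges spot fluorescence intensity with its signal-to-noise ratio.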 Conditions: small-molecule microarray binding, fluorescence 635 nm; higher = more signal.
Experiment [2] can be described thus: small-molecule microarray binders of probe aDKK1, primary screen, biochemical, biotinylated probe, 635/667 nm fluorescence (AID 1099).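 Further: score merges 667nm spot fluorescence with signal to noise across triplicate slides.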 Conditions: higher = more signal.
A short description of experiment [3]: small-molecule microarray binders of probe aCHRDL2, primary screen, biochemical, biotinylated probe, 635/667 nm fluorescence (AID 1100). As to conditions: higher = more signal.
Experiment [4] is described as follows: splicing luciferase reporter signal modulators, primary screen, spliceosome inhibition project, cell-based, HEK293, splice +/- reporter (AID 1101).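 Further: HEK293 cells carrying a splicing-competent luciferase reporter gene; test concentration not given here.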 Conditions: luminescence, 24 h, higher = more signal, called active from +8 up or from −8 down. On the technique in general: Reporter assays use an easily measured gene product as a stand-in for the process of interest.

For experiment [5], the target named is Fibroblast growth factor 10 (Homo sapiens) (UniProt O15520). Briefly: FGF10 binders on small-molecule microarrays, primary screen, biochemical, small-molecule microarray, 635 nm fluorescence (AID 1102). As to conditions: FGF10 binding, fluorescence 635 nm, higher = more signal.
Fibroblast growth factor 10 (Homo sapiens), sequence (O15520 whole entry, looked up): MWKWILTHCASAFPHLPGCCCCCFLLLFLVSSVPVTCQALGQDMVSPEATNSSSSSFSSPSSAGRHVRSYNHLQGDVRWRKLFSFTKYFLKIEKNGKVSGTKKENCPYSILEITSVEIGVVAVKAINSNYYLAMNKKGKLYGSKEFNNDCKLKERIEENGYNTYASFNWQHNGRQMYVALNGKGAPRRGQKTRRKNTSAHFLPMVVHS
Experiment [6] relates to glycogen synthase kinase-3 (GSK3A per assay name; protocol says GSK3B). As to the kind of experiment: GSK3 binders on small-molecule microarrays, primary screen, biochemical, small-molecule microarray, 635 nm fluorescence, GSK3A (AID 1103). Further: the record names both GSK3A and GSK3B. As to conditions: small-molecule microarray binding, fluorescence 635 nm; higher = more signal.
Experiment [7] deals with Epidermal growth factor receptor (Homo sapiens) (UniProt P00533). Briefly: EGFR binders on small-molecule microarrays, primary screen, biochemical, small-molecule microarray, 635 nm fluorescence (AID 1104).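 Further: score merges 667 nm emission intensity with spot signal to noise over triplicate slides.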 As to conditions: EGFR binding, higher = more signal.
Epidermal growth factor receptor (Homo sapiens), sequence (P00533 whole entry, looked up): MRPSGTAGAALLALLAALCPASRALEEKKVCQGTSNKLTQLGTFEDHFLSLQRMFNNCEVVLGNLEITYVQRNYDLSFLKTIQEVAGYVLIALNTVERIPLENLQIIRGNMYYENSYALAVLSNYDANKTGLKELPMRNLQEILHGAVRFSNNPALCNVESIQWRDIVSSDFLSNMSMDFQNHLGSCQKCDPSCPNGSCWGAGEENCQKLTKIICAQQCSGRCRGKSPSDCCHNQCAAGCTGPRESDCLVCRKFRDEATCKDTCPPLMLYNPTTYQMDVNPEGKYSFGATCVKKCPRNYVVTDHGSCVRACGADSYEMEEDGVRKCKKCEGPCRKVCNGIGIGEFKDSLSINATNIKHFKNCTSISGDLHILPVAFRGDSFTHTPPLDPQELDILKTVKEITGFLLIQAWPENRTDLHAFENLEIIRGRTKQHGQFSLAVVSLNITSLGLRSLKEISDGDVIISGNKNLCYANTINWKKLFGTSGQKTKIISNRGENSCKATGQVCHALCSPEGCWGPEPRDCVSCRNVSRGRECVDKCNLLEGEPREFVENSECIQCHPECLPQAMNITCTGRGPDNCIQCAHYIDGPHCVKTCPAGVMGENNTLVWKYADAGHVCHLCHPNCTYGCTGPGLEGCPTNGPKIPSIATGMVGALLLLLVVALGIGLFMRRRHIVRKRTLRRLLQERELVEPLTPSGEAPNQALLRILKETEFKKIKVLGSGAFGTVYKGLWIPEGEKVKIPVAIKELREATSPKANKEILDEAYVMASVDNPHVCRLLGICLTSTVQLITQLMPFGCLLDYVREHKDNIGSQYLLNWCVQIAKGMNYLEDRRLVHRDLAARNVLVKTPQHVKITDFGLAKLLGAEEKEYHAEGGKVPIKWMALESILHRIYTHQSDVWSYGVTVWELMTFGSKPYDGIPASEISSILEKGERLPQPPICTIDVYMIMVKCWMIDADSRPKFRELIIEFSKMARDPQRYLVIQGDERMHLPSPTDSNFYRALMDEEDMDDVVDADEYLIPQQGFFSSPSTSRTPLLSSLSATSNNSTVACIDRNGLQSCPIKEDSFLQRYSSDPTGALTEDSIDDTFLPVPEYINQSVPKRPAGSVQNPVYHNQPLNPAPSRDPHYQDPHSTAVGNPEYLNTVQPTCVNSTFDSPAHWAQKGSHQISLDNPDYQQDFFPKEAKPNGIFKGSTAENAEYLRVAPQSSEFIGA
The target of experiment [8] is Follistatin-related protein 3 (Homo sapiens) (UniProt O95633). As to the kind of experiment: FSTL3 binders on small-molecule microarrays, primary screen, biochemical, small-molecule microarray, 635 nm fluorescence (AID 1105).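 Further: score merges emission near 667 nm and signal to noise per printed spot across three slides.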 Conditions: FSTL3 binding, higher = more signal.
Follistatin-related protein 3 (Homo sapiens), sequence (O95633 whole entry, looked up): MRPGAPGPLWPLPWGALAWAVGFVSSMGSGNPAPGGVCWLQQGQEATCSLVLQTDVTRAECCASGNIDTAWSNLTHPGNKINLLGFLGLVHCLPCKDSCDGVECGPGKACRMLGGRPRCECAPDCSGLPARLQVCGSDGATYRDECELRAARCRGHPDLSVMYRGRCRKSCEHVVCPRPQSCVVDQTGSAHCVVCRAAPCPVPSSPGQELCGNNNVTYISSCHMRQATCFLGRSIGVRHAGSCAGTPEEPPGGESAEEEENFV
The target of experiment [9] is Dickkopf-related protein 1 (Homo sapiens) (UniProt O94907). As to the kind of experiment: DKK1 binders on small-molecule microarrays, primary screen, biochemical, small-molecule microarray, 635 nm fluorescence scan (AID 1106).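 Further: score merges emission near 667 nm with signal to noise over three replicate slides.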 As to conditions: DKK1 binding, higher = more signal.
Dickkopf-related protein 1 (Homo sapiens), sequence (O94907 whole entry, looked up): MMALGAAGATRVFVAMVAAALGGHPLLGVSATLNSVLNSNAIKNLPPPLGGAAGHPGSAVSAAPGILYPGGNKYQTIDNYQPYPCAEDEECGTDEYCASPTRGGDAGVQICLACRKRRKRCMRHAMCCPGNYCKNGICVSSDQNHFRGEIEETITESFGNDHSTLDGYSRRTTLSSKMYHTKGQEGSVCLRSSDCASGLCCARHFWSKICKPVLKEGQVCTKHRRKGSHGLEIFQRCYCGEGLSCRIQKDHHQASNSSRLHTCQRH
Experiment [10] has as its system Inhibin beta A chain (activin A). Briefly: INHBA (activin A) binders on microarrays, primary screen, biochemical, small-molecule microarray, 635 nm fluorescence scan (AID 1107).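 Further: mouse activin A protein probed at 4.33 µg/mL on printed slides; score merges bound-protein fluorescence near 667 nm with spot signal-to-noise.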 Conditions: small-molecule microarray binding, higher = more signal.
The test system of experiment [11] is Human papillomavirus type 1a protein E7 (residues 44-93). As to the kind of experiment: HPV1a E7 fragment binders on microarrays, primary screen, biochemical, small-molecule microarray, residues 44-93, 635 nm fluorescence (AID 1108).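 Further: E7 fragment applied at 1 µg/mL in TBST for 1 h at 4 C; score combines spot fluorescence with its signal to noise ratio.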 Conditions: small-molecule microarray binding, fluorescence 635 nm; higher = more signal.
The nature of experiment [12]: modulators of HCV replicon luciferase signal, primary screen, HCV replication inhibitor project, Huh7 cells, luciferase reporter (AID 1109).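 Further: huh7 hepatoma cells harbouring a luciferase neomycin HCV replicon reporter; luciferase luminescence as measure of HCV replicon replication; test concentration not given here.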 Conditions: 48 h, higher = more signal. (In antiviral work, replicon cells carry a viral genome segment that copies itself.)
The target in experiment [13] is Left-right determination factor 2 (Homo sapiens) (UniProt O00292). Briefly: LEFTY2 binders on small-molecule microarrays, primary screen, biochemical, small-molecule microarray, 635 nm fluorescence scan (AID 1110). As to conditions: LEFTY2 binding, higher = more signal.
Left-right determination factor 2 (Homo sapiens), sequence (O00292 whole entry, looked up): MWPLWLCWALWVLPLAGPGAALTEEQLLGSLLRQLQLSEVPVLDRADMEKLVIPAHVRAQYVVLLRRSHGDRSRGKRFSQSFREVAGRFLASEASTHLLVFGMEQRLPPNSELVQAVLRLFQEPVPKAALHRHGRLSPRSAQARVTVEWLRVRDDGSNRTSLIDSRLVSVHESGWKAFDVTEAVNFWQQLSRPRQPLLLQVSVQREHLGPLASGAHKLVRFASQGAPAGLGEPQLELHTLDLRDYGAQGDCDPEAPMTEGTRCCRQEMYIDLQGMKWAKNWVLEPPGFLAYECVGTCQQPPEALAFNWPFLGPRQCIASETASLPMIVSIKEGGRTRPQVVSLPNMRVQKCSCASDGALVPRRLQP
Experiment [14] deals with Calmodulin-1 (Homo sapiens) (UniProt P0DP23). As to the kind of experiment: CALM1 binders on microarrays, EGTA buffer, profiling panel, biochemical, small-molecule microarray, Cy5-labelled CALM1 (AID 1111).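 Further: labelled calmodulin applied in Tris saline Tween buffer holding calcium plus EGTA and DTT.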 Conditions: Cy5-CALM1 binding fluorescence, higher = more signal.
The target is the same in experiment [15]. As to the kind of experiment: calcium-bound CALM1 binders on microarrays, profiling panel, artefact control for SMM control-protein annotation, biochemical, small-molecule microarray, Cy5-labelled CALM1, plus calcium (AID 1112).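 Further: score merges spot fluorescence with signal to noise from triplicate slides.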 As to conditions: Cy5-CALM1 binding fluorescence, higher = more signal.
A short description of experiment [16]: small-molecule microarray binders of probe aWnt5a, primary screen, biochemical, biotinylated probe, 635/667 nm fluorescence (AID 1113).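 Further: score merges 667 nm fluorescence intensity with signal-to-noise per printed feature.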 Conditions: higher = more signal.
The nature of experiment [17]: small-molecule microarray binders of probe aShh, primary screen, biochemical, biotinylated probe, 635/667 nm fluorescence (AID 1114).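 Further: probe is biotin-labelled aShh protein from a stem cell growth factor screen; measures binding of labelled protein to compounds printed on the slide; score merges feature fluorescence at 667 nm with signal-to-noise.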 As to conditions: higher = more signal.
Experiment [18] can be described thus: small-molecule microarray binders of probe aNog, primary screen, biochemical, biotinylated probe, 635/667 nm fluorescence (AID 1115).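 Further: probe is biotinylated aNog protein used at 0.15 µg/mL for 1 h at 4 C; z-score combines 667 nm fluorescence of each spot with its signal to noise.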 Conditions: higher = more signal.
Experiment [19] has as its target Torsin-1A-interacting protein 1 (Homo sapiens) (UniProt Q5JTV8). As to the kind of experiment: LAP1 binders from COS7 cell lysate, primary screen, small-molecule microarray, 635/667 nm fluorescence (AID 1116). As to conditions: COS7-hLAP1 lysate binding, 635 nm fluorescence, higher = more signal.
Experiment [20] addresses Alpha-bungarotoxin (Bungarus multicinctus) (UniProt P60615). Briefly: alpha-bungarotoxin binders on microarray, profiling panel, artefact control for SMM control protein annotation, biochemical, small-molecule microarray, Alexa647 label, 635/667 nm fluorescence (AID 1117). As to conditions: alpha-BTX-A647 binding fluorescence, higher = more signal.

Values joined by “and” are separate entries in the source; they are usually repeats but may differ in a detail not shown here. Equal entries are not always repeated. Active and inactive are the calls of the source.

This is an account of results in PubChem BioAssay.

Alpha-bungarotoxin (Bungarus multicinctus), sequence (P60615 whole entry, looked up): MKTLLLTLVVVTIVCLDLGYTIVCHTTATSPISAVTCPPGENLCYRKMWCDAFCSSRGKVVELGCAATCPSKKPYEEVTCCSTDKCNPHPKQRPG
Torsin-1A-interacting protein 1 (Homo sapiens), sequence (Q5JTV8 whole entry, looked up): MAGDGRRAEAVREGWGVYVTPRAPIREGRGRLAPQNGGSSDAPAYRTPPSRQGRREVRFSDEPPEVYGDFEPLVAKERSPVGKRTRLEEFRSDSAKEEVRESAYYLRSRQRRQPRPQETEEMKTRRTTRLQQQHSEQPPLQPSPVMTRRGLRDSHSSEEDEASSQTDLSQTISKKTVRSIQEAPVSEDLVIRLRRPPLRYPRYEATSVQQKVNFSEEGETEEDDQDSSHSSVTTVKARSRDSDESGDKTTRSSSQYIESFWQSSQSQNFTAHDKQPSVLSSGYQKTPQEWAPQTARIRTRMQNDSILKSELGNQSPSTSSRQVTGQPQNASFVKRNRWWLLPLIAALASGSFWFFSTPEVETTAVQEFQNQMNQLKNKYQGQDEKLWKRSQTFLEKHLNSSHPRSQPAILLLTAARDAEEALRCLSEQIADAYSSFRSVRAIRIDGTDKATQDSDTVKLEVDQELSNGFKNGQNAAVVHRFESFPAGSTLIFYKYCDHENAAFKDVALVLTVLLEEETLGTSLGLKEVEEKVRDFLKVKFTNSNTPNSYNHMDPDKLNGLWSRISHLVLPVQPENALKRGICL

With `C[N+](C)(C)CCCCNC(=O)[C@H]1C[C@H]2C(=O)N[C@@H](CCCC[N+](C)(C)C)C(=O)N2[C@H]1c1cccc(OCCO)c1`, the composite z-score in experiment [1] is 1.82 and 1.11; in experiment [2] it was -0.171 and 0.256; in [3], -0.537 and -0.421; in experiment [5], 1.51 and 1.39; in experiment [6] it was 0.0299 and 1.1; in [7] it was 0.622 and 1.27. In addition, the composite z-score in experiment [8] was 1.45 and 1.51; in experiment [9], 1.44 and 1.81; in experiment [10] it was 0.282 and 0.696; in experiment [11], -0.779 and 0.569; in experiment [13], 1.36 and 1.28; in [14], -1.49 and -0.367. For the same compound, the composite z-score is -0.691 and -0.325 in [15]; -0.127 and -0.0512 in experiment [16]; 0.0948 and 0.395 in experiment [17]; -0.249 and -0.234 in experiment [18]; 1.89 and 2.53 in experiment [19]; -0.559 and 0.47 in [20]. Besides, the z-score in experiment [4] was 0.00747 (inactive) and -0.387 (inactive); in experiment [12], -1.34 and -0.59.

On to `COC(=O)C1=C(C)N(Cc2ccccc2)[C@]23O[C@](C(=O)OC)(C(=O)N2[C@@H]1c1ccccc1)[C@@H](c1ccccc1)[C@@H]3C(=O)c1ccccc1`, for which the composite z-score in experiment [1] is -0.104 and 0.177; in experiment [2], 0.107 and 0.263; in [3] it was -0.0791 and -0.347; in experiment [5], 0.0494 and 0.417; in experiment [6], 0.338 and -0.145; in experiment [7], 0.0596 and 0.511. Moreover, the composite z-score in experiment [8] was 0.208 and 0.524; in experiment [9] it was 0.217 and 0.967; in experiment [10], -0.431 and 1.21; in experiment [11], 0.189 and -0.932; in experiment [13], 0.494 and 0.9; in experiment [14] it was 1.43 and -1.06. For the same compound, the composite z-score in [15] is 0.589 and -0.256; in experiment [16], -0.0417 and -0.137; in [17], -0.276 and -0.16; in experiment [18], -0.0315 and -0.226; in [19], 0.296 and -0.228; in experiment [20] it was 0.932 and -0.0514. Further, the z-score in experiment [4] is -1.55 (inactive) and -0.5 (inactive); in experiment [12], 0.989 and 0.471.

As for `C[C@@H](ON=C1[C@H]2CCn3c(=O)n(-c4ccccc4)c(=O)n3[C@H]2[C@H](O)[C@@H]2O[C@H]12)c1cn([C@H](CO)Cc2ccccc2)nn1`, the composite z-score in experiment [1] was 0.494; in experiment [2], -0.173; in experiment [3], -0.569; in experiment [5], 0.416; in experiment [6], 0.438; in experiment [7], 0.419. In addition, the composite z-score in [8] is 0.572; in [9], 0.462; in experiment [10], -0.0477; in experiment [11] it was 0.46; in experiment [13], 0.605; in experiment [14], 0.0208. Besides, the composite z-score in experiment [15] is -0.549; in [16], -0.148; in [17], -0.358; in experiment [18], -0.364; in [19], -0.0609; in experiment [20], 0.24. Further, the z-score in [4] is 0.211 (inactive); in experiment [12], -3.71.

In the case of `C=C[C@@H](C)[C@@H](O)c1ccc(OCCO)cc1`, the composite z-score in experiment [1] was 0.886 and 1.38; in experiment [2] it was -0.265 and -0.238; in experiment [3], 1.09 and 0.349; in experiment [5] it was -1.75 and -1.12; in experiment [6] it was -0.736 and -0.659; in experiment [7] it was -2.13 and -2.11. Further, the composite z-score is -1.25 and -1.05 in experiment [8]; -2.51 and -1.8 in experiment [9]; -3.81 and -0.988 in experiment [10]; -1.62 and -1.54 in [11]; -2.93 and -2.01 in [13]; -0.905 and -0.8 in experiment [14]. In addition, the composite z-score in [15] was 0.129 and 0.206; in [16] it was -0.286 and -0.27; in [17], -0.221 and -0.17; in experiment [18] it was -0.512 and -0.141; in experiment [19] it was -0.603 and 1.44; in experiment [20], -1.5 and -1.44. Moreover, the z-score in [4] is 0.26 (inactive) and -1.46 (inactive); in [12], -0.934 and -0.376.

For the compound `CCCCN1CC=CC23O[C@@H]4C=CCCOC(=O)C4[C@H]2C(=O)N(C(C)CO)[C@@H]3C1=O` (stereo not given in full), the composite z-score was 0.381 and 0.0105 in [1]; -0.286 and -0.221 in experiment [2]; 0.473 and -0.194 in experiment [3]; -0.346 and 0.232 in experiment [5]; -0.662 and -0.551 in experiment [6]; -0.683 and -0.191 in experiment [7]. Further, the composite z-score in experiment [8] is -0.934 and -0.0066; in experiment [9], -0.135 and 0.176; in experiment [10], 0.958 and 1.07; in [11], 0.228 and -0.107; in experiment [13], -0.321 and 0.0741; in [14], -0.495 and 0.257. Further, the composite z-score is -0.396 and 0.473 in [15]; -0.0403 and -0.154 in experiment [16]; 0.171 and 0.0637 in experiment [17]; 0.179 and 0.0775 in experiment [18]; -0.19 and 0.191 in experiment [19]; -0.44 and -0.137 in [20]. In addition, the z-score in experiment [4] is 0.856 (inactive) and -0.0825 (inactive); in experiment [12] it was -0.797 and -0.144.
